Screens as filed in PubChem.
Lassa entry inh: Lassa virus entry inhibition | Lassa virus pseudotype entry inhibition, cell reporter | Potency, µM (titrated, usually from 37.9 µM), hits mostly inhibitors | 300,000 tested, 1.2% active | AID 540256; calls by dose curve; tested in HEK293 cells; note: nearly all actives have a fitted effect of over 50% in size
Vaccinia mCherry: vaccinia inhibition (mCherry reporter); AID 720579; Potency, µM (doses to about 36.5 µM), actives largely listed as inhibitors; 310,000 tested, 0.63% active; Vaccinia virus mCherry reporter infection, fluorescence; calls by dose curve; tested in A549 cells; note: nearly all actives have a fitted effect of over 35% in size
FMDV inh: foot and mouth disease virus antiviral activity | FMDV antiviral cell-based qHTS | 410,000 tested, 1.2% active | Potency, µM (titrated, usually from 57.9 µM), usual class: inhibitors | AID 1159524; calls by dose curve; tested in HEK293T cells; note: read-out not given here; nearly all actives have a fitted effect of over 45% in size
Sm TGR block: inhibitors of Schistosoma mansoni thioredoxin glutathione reductase. Potency, µM (top dose mostly 114 µM), actives largely listed as inhibitors. Q962Y6. 360,000 tested, 3% active. purified TGR, DTNB reduction, TNB absorbance 405 nm; active = well fitted inhibition curve with a large enough effect; inconclusive = small, poorly fitted or top-dose-only effect; inactive = no such curve, though single readings can be large or run the other way; note: nearly all actives have a fitted effect of over 60% in size
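Kinetic colorimetric format: TGR-catalysed, NADPH-driven DTNB reduction monitored via TNB absorbance. Enzyme dispensed at 20 nM; compound exposure 15 min at room temperature before reaction start.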
Marburg entry inh: blocks Marburg virus binding to or entry into cells; Potency, µM (titrated, usually from 37.8 µM), most hits filed as inhibitors; Marburg virus pseudotyped entry inhibition, cell reporter; 300,000 tested, 1.8% active; calls by dose curve; tested in HEK293 cells
VACV Venus inh: inhibitors of vaccinia virus (Venus reporter) | Vaccinia virus Venus reporter expression, fluorescence | Potency, µM (highest dose often 36.5 µM), usual class: inhibitors | 330,000 tested, 0.46% active | AID 720580; calls by dose curve; tested in A549 cells; note: nearly all actives have a fitted effect of over 30% in size
Large screens that a line does not name were inactive. Hits are enriched below; roughly 5.4% of the tested compounds scored in any of these assays.

COc1ccc(C)cc1NC(=O)C(CCSC)NS(=O)(=O)c1ccc2c(c1)oc(=O)n2C (centres undefined)	none (no result: Marburg entry inh)
O=C1/C(=C\c2ccccc2)C[C@@]2(O)[C@H]3Cc4ccc(O)c5c4[C@@]2(CCN3CC2CC2)[C@H]1O5	Vaccinia mCherry inconclusive, FMDV inh 10µM, VACV Venus inh inconclusive (no result: Lassa entry inh, Sm TGR block, Marburg entry inh)
OCCCc1nc2n(n1)C(c1cccs1)C=C(c1ccc(Br)cc1)N2 (centres undefined)	Sm TGR block 25µM (no result: Lassa entry inh, Vaccinia mCherry, FMDV inh, VACV Venus inh)
COc1ccc(N=C2SC(CC(=O)Nc3ccccc3OC)C(=O)N2Cc2ccco2)cc1 (centres undefined)	Lassa entry inh 16µM, Vaccinia mCherry inconclusive, Sm TGR block 50µM, Marburg entry inh inconclusive
O=C(COc1ccc(Cl)cc1)Nc1ccccc1C(=O)OCc1cc(=O)n2ccsc2n1	Lassa entry inh inconclusive (no result: Marburg entry inh)
Cc1ccc(S(=O)(=O)NCC(c2ccc(N(C)C)cc2)N2CCc3ccccc32)cc1C (centres undefined)	none (no result: Marburg entry inh)
COc1cc(C=C(C(C)=O)C(C)=O)ccc1O	FMDV inh inconclusive, Sm TGR block inconclusive
O=C1NC(=O)/C(=C/c2cccc([N+](=O)[O-])c2)N1	Vaccinia mCherry inconclusive (no result: Lassa entry inh, Marburg entry inh)
CCC1(C2CCN(C(=O)c3ccc(C)cc3C)CC2)NC(=O)N(CCc2scnc2C)C1=O (centres undefined)	none (no result: Lassa entry inh, Sm TGR block, Marburg entry inh)
CCOC(=O)C1CCCCN1C(=O)c1cnn(-c2nccc(-c3cc(C)sc3C)n2)c1C1CC1 (centres undefined)	none (no result: Lassa entry inh, Sm TGR block, Marburg entry inh)
NC(=O)c1ccsc1NC(=O)COC(=O)Cc1c[nH]c2ccccc12	Lassa entry inh inconclusive, FMDV inh 20µM
COc1ccc(-c2nc3cnc(OCc4ccccc4)nc3n(CCC#N)c2=O)cc1	none (no result: Lassa entry inh, Vaccinia mCherry, Sm TGR block, Marburg entry inh, VACV Venus inh)
O=C(COC(=O)Cc1c(Cl)cccc1Cl)NCc1ccco1	none (no result: Lassa entry inh, Vaccinia mCherry, Sm TGR block, Marburg entry inh, VACV Venus inh)
S=c1[nH]nc(-c2ccccc2)n1/N=C/C=C/c1ccco1	Lassa entry inh inconclusive, Sm TGR block inconclusive
Cc1ccc(CN(C(=O)c2ccc(F)cc2)c2ccccn2)o1	none
COC(=O)c1cc(C(=O)OCC(=O)c2ccc3c(c2)NC(=O)CO3)cc([N+](=O)[O-])c1	FMDV inh inconclusive, Sm TGR block 39.8µM
COc1ccc(C(F)(F)F)cc1N/C=C\c1nnnn1-c1ccccc1	Sm TGR block inconclusive (no result: Vaccinia mCherry, VACV Venus inh)
O=C1N[C@H](Cc2ccccc2)COC(=O)[C@@H](Cc2ccc(F)cc2)CC/C=C/C[C@H]1CC(=O)N(CCO)Cc1ccccc1	none (no result: Lassa entry inh, Sm TGR block, Marburg entry inh)
Cc1c(NC(=O)OC(C)C)sc(=S)n1C	Sm TGR block 35.5µM
O=S(=O)(c1ccccc1)N(C[C@@H](O)CN1CCCCC1)c1ccccc1	none (no result: Lassa entry inh, Vaccinia mCherry, FMDV inh, Sm TGR block, VACV Venus inh)
Cc1ccc(CNC(=O)C(=O)NCC(c2cccs2)S(=O)(=O)c2ccc(C)cc2)cc1 (centres undefined)	Lassa entry inh inconclusive, FMDV inh inconclusive, Sm TGR block inconclusive (no result: Marburg entry inh)
COC(=O)/C(=C1/Oc2cc(C)oc(=O)c2S1)C(F)(F)F	Lassa entry inh inconclusive, FMDV inh 28µM, Marburg entry inh inconclusive
COc1ccc2nc(SCC(=O)NCc3ccccc3)[nH]c2c1	none (no result: Lassa entry inh, Vaccinia mCherry, Marburg entry inh, VACV Venus inh)
O=C(NC(=S)NCc1ccccc1)c1ccc2c(c1)OCO2	Sm TGR block 40µM
O=C(Nc1cccc(C(=O)O)c1)Nc1ccccc1Cl	Lassa entry inh 3.98µM, FMDV inh 10µM, Marburg entry inh 8.91µM
Cc1ccc(/C=C2\C(=O)NC(=S)N(c3ccc(F)cc3)C2=O)o1	FMDV inh 31.6µM, Sm TGR block 1.58µM (no result: Lassa entry inh, Vaccinia mCherry, Marburg entry inh, VACV Venus inh)
C#CCOCCOCCOCCNc1nc(N2CCN(C(=O)C([C@@H](C)CC)n3cc(C(N)Cc4ccc(O)cc4)nn3)CC2)nc(N2CCN(C(=O)[C@H](CCC(=O)O)n3cc(C(N)Cc4ccc(O)cc4)nn3)CC2)n1 (some centres undefined)	none (no result: Lassa entry inh, Marburg entry inh)
CCC(C(=O)Nc1cc(Cl)c(OC)cc1OC)c1ccccc1 (centres undefined)	Lassa entry inh inconclusive, Marburg entry inh inconclusive
O=C(C[C@@H]1C/C=C/CC[C@H](Cc2ccc(F)cc2)C(=O)OC[C@@H](Cc2ccccc2)NC1=O)N[C@H](CO)Cc1ccccc1	Vaccinia mCherry 10µM, VACV Venus inh 14µM (no result: Lassa entry inh, Sm TGR block, Marburg entry inh)
NC(=S)N/N=C/c1cccc(/C=N/NC(N)=S)c1	none
COc1ccccc1N(C(=O)CCl)c1cn(C(C)=O)c2ccccc12	FMDV inh 17.8µM, Sm TGR block 3.16µM (no result: Lassa entry inh, Vaccinia mCherry, Marburg entry inh, VACV Venus inh)
C=CC(=O)Nc1cccc(Oc2cc(Cl)nc3[nH]ccc23)c1	Vaccinia mCherry inconclusive, FMDV inh inconclusive, VACV Venus inh 1.58µM (no result: Lassa entry inh, Sm TGR block, Marburg entry inh)
CCOC(=O)c1c(-c2ccc(C)cc2)csc1NC(=O)CCN1CC(C)OC(C)C1 (centres undefined)	Lassa entry inh inconclusive, FMDV inh 28µM, Marburg entry inh inconclusive
CCOC(=O)c1[nH]c2c(c1C)C(=O)CC(c1ccco1)C2 (centres undefined)	Vaccinia mCherry inconclusive, Sm TGR block 39.8µM, VACV Venus inh inconclusive (no result: Lassa entry inh, Marburg entry inh)
CCC(NC(=O)c1[nH]c(C)c(C(C)=O)c1C)c1ccc(Br)cc1 (centres undefined)	Lassa entry inh inconclusive, Marburg entry inh 8.91µM
